# Inconclusive results are not listed. Active and inactive are the calls of the source. Calls follow the shape of the full dose curve.
# Molecular target: Peroxisome proliferator-activated receptor delta (Homo sapiens) (UniProt Q03181)
# Experiment: qHTS assay to identify small molecule agonists of the peroxisome proliferator-activated receptor delta (PPARd) signaling pathway (AID 743212)
# Details: HEK293H PPARd-UAS-bla, beta-lactamase FRET ratio, 17 h; series mostly up to 62.6 µM; activation: at the top concentration
# From the text: U.S. Tox21 Program National Center for Advancing Translational Sciences [NCATS] NIH Chemical Genomics Center [NCGC] U.S. Environmental Protection Agency [EPA] National Institutes of Environmental Health Sciences [NIEHS] National Toxicology Program [NTP] U.S. Food and Drug Administration [FDA] Tox21 Assay Overview: The peroxisome proliferator-activated receptors (PPARs) are lipid-activated transcription factors of the nuclear receptor superfamily with three distinct subtypes namely PPAR alpha, PPAR delta (PPARd) and PPAR gamma. All these subtypes heterodimerizes with Retinoid X receptor (RXR) and have different physiological functions. […] To identify the compounds that activate PPAR-delta signaling, GeneBLAzer PPAR delta UAS-bla HEK293H cell line (Invitrogen, Carlsbad, CA, USA) containing a beta-lactamase reporter gene under the control of an Upstream Activator Sequence (UAS) was used to screen the Tox21 compound library.
# Tox21 Assay Protocol Summary: PPARd-bla cells were dispensed at 3000 cells/6uL/well in 1536-well black wall/clear bottom plates using a Multidrop Combi (Thermo Fisher Scientific, Waltham, MA) dispenser. After the assay plates were incubated at 37 C and 5% CO2 for 5 h, 23 nL of compounds dissolved in DMSO, positive controls or DMSO only was transferred to the assay plate by a Pintool station (Kalypsys, San Diego, CA). The assay plates were incubated at 37C for 17 h. After 1 uL of LiveBLAzerTM B/G FRET substrate was added using a Bioraptr Flying Reagent Dispenser (FRD) workstation (Beckman Coulter, Indianapolis, IN, USA), the plates were incubated at room temperature for 2 h, and fluorescence intensity was measured by an Envision plate reader (PerkinElmer, Shelton, CT).
# % is scaled to controls: 0 for no effect and ±100 for the full control effect.
# Sequence of Peroxisome proliferator-activated receptor delta (Homo sapiens) (Q03181 whole entry, looked up): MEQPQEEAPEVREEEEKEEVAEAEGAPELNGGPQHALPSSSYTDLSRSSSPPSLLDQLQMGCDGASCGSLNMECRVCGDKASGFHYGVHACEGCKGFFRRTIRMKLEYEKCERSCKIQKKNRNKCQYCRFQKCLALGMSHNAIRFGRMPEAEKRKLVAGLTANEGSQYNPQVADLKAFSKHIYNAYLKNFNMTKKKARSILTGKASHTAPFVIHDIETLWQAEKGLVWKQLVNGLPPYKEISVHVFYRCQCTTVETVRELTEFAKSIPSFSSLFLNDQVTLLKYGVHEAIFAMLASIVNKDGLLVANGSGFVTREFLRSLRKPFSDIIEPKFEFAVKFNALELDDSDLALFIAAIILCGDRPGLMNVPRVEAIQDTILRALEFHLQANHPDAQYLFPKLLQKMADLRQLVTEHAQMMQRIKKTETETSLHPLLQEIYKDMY
row,SMILES,activation
1,CCOC(=O)C(C)(C)C,5.15% [at 81.1 µM] (inactive)
2,CCCCC[Si](OCC)(OCC)OCC,-3.64% (inactive)
3,CC(C)SCc1ccco1,-1.52% [at 29.1 µM] (inactive)
4,Oc1ccccc1Cc1ccccc1O,1.19% (inactive)
5,CN=C(NC#N)NCCSCc1csc(N=C(N)N)n1,0.105% (inactive)
6,O=C(O)Cc1cccc(-c2cc(CCCCCCc3ccc(O[C@H]4O[C@H](CO)[C@@H](O)[C@H](O)[C@@H]4O)c(-c4cccc(CC(=O)O)c4)c3)ccc2O[C@H]2O[C@H](CO)[C@@H](O)[C@H](O)[C@@H]2O)c1,-0.0045% [at 0.55 µM] (inactive)
7,NS(=O)(=O)c1ccccc1OC(F)(F)F,-0.299% (inactive)
8,Cc1cccc(Nc2ccncc2S(=O)(=O)NC(=O)NC(C)C)c1,0.507% (inactive)
9,CC(=O)OC(C(=O)c1ccccc1)c1ccccc1 (stereo not given),-4.12% [at 81.1 µM] (inactive)
10,O=C(O)C(=O)Nc1cccc(-c2nn[nH]n2)c1,1.51% (inactive)
11,Cc1nc2n(c(=O)c1CCN1CCC(C(=O)c3ccc(F)cc3)CC1)CCS2,-3.8% (inactive)
12,NS(=O)(=O)c1cc2c(cc1Cl)NC(C(Cl)Cl)NS2(=O)=O (stereo not given),-0.136% (inactive)
13,NC(=O)NNC(N)=O,-3.14% (inactive)
14,C[N+](C)(C)CC(O)CCl (stereo not given),-0.24% [at 81.1 µM] (inactive)
15,COC(OC)C(C)c1ccccc1 (stereo not given),-4.75% (inactive)
16,COc1ccc(NS(=O)(=O)c2ccc(N)cc2)nn1,3.34% (inactive)
17,C=CCOCC(O)CCl (stereo not given),1.99% (inactive)
18,CCCOC(=O)CCCCC(=O)OCCC,-3.64% (inactive)
19,CCN(CCC#N)c1ccccc1,0.73% (inactive)
20,Cc1cccc(NC(=S)N(C)C)c1,-0.288% (inactive)

row,SMILES,activation
1,CC1=CC[C@H](CC=O)C1(C)C,-1.81% (inactive)
2,CCCCCCCCCCCCC1CO1 (stereo not given),0.2% (inactive)
3,CCCCCCCCC(=O)OCC,-3.55% (inactive)
4,CC(C)CCCCCCOC(=O)C1CCCCC1C(=O)OCCCCCCC(C)C (stereo not given),-1.21% (inactive)
5,N#CCCOCCOCCC#N,0.653% (inactive)
6,CCNC(=O)/C=C/c1cccc(Br)c1,-3.36% (inactive)
7,Nc1c(NC/C=C\COc2cc(CN3CCCCC3)ccn2)c(=O)c1=O,-5.31% [at 29.1 µM] (inactive)
8,CCC(=O)OCCC(C)CCC=C(C)C (stereo not given),-1.07% (inactive)
9,CNC(=O)C(c1ccccc1)c1ccccc1,7.17% (inactive)
10,CN(C1CCCCC1)S(=O)(=O)c1ccccc1N,-6.48% (inactive)
11,COCC(=O)Nc1c(I)c(C(=O)NCC(O)CO)c(I)c(C(=O)N(C)CC(O)CO)c1I (stereo not given),-3.65% (inactive)
12,C=CCCCCCCCCCCC,-5.08% [at 5.95 µM] (inactive)
13,CC(=O)N(CC(O)CO)c1c(I)c(C(=O)NCC(O)CO)c(I)c(C(=O)NCC(O)CO)c1I (stereo not given),-1.59% (inactive)
14,O=C(O)CCNC(=O)c1ccccc1,-1.05% (inactive)
15,CC(C)(C)c1ccc(C=O)cc1,2.26% (inactive)
16,COc1cc([N+](=O)[O-])ccc1N,7.68% (inactive)
17,CCCOCCOCCOCCO,-0.113% (inactive)
18,COc1ccc(N=Nc2cc(C)c(N=Nc3ccc(S(=O)(=O)O)cc3)cc2OC)cc1,-9.1% (inactive)
19,CCCCCC1Nc2cc(C(F)(F)F)c(S(N)(=O)=O)cc2S(=O)(=O)N1 (stereo not given),-6.01% (inactive)
20,CN(C)CCCNCCC#N,-4.97% (inactive)
